Measurements: PubChem BioAssay AID1159580 (chemical genetic matrix, 2015)
Where “and” joins values, the source holds several entries; their conditions need not be identical. Equal values may be shown once. In all, about 5,500 compounds went through this assay and about 2,000 (36%) were called active. About 18% were inconclusive and are not listed. Rule as the data show it: active = normalized growth mostly below about 0.91 (no sharp cut-off); inconclusive = no clear call, values can overlap the other calls; inactive = mostly above about 0.92. The list shows a part of the results.

Test: chemical genetic growth profiling, strain panel (AID 1159580);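 also: tested at 20 µM; growth read once vehicle control cultures reached saturation at 30 °C; 1 = growth at the plate median or of vehicle wells; lower values mean less growth of the strain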
Conditions: S. cerevisiae deletion strains, growth OD

Measured: normalized growth

COc1ccc2c(c1)c(CC(=O)O)c(C)n2C(=O)c1ccc(Cl)cc1
inactive: locus YAL013W, strain DEP1, hits give low values 1.01 | locus YAL021C, strain ccr4, hits give low values 0.987 | locus YAL026C, strain drs2, hits give low values 0.974 | locus YAL030W, strain snc1, hits give low values 0.988 | locus YAL040C, strain CLN3, hits give low values 0.997 | locus YBL061C, strain skt5, hits give low values 0.959 | locus YBR009C, strain hhf1, hits give low values 0.931 | locus YBR021W, strain FUR4, hits give low values 1 | locus YBR023C, strain chs3, hits give low values 0.969 | locus YBR171W, strain sec66, hits give low values 0.967 | locus YBR229C, strain ROT2, hits give low values 1 | locus YBR231C, strain swc5, hits give low values 0.972 | locus YBR279W, strain paf1, hits give low values 0.988 | locus YCL011C, strain gbp2, hits give low values 0.921 | locus YCL016C, strain dcc1, hits give low values 0.919 | locus YCL029C, strain bik1, hits give low values 0.988 | locus YCL061C, strain MRC1 (second series), hits give low values 1.01 | locus YCL061C, strain MRC1, hits give low values 0.96 | locus YCL069W, strain vba3, hits give low values 0.986 | locus YCR088W, strain abp1, hits give low values 0.99 | locus YDL005C, strain med2, hits give low values 0.973 | locus YDL035C, strain GPR1, hits give low values 1.02 | locus YDL040C, strain nat1, hits give low values 0.991 | locus YDL074C, strain BRE1, hits give low values 1.02 | locus YDL101C, strain DUN1, hits give low values 1.01 | locus YDL185W, strain tfp1, hits give low values 0.973 | locus YDL192W, strain arf1, hits give low values 0.998 | locus YDR001C, strain nth1, hits give low values 0.978 | locus YDR069C, strain doa4, hits give low values 1.01 | locus YDR101C, strain arx1, hits give low values 1.02 | locus YDR137W, strain rgp1, hits give low values 0.95 | locus YDR159W, strain sac3, hits give low values 1.01 | locus YDR162C, strain NBP2, hits give low values 0.995 | locus YDR195W, strain ref2 1.02 | locus YDR297W, strain sur2, hits give low values 1.01 | locus YDR318W, strain mcm21, hits give low values 0.979 | locus YDR334W, strain swr1, hits give low values 0.981 | locus YDR335W, strain msn5, hits give low values 0.991 | locus YDR363W, strain ESC2, hits give low values 0.996 | locus YDR388W, hits give low values 0.982 | locus YDR392W, strain spt3, hits give low values 0.885 | locus YDR502C, strain sam2, hits give low values 0.981 | locus YEL003W, strain gim4, hits give low values 1 | locus YEL037C, strain rad23, hits give low values 0.961 | locus YEL061C, strain CIN8 (second series), hits give low values 0.979 | locus YEL061C, strain CIN8, hits give low values 1 | locus YER002W, strain NOP16, hits give low values 1.02 | locus YER015W, strain faa2, hits give low values 0.976 | locus YER016W, strain bim1, hits give low values 0.989 | locus YER110C, hits give low values 0.986 | locus YER111C, strain swi4, hits give low values 0.98 | locus YER155C, strain BEM2 (second series), hits give low values 0.874 | locus YER155C, strain BEM2, hits give low values 0.989 | locus YER167W, strain BCK2, hits give low values 0.995 | locus YFR010W, strain ubp6, hits give low values 0.975 | locus YGL078C, strain dbp3, hits give low values 0.978 | locus YGL086W, strain mad1, hits give low values 0.995 | locus YGL167C, strain pmr1, hits give low values 0.983 | locus YGL173C, strain kem1, hits give low values 0.985 | locus YGL227W, strain vid30, hits give low values 0.976 | locus YGL240W, strain doc1, hits give low values 1.01 | locus YGL248W, strain PDE1, hits give low values 1.01 | locus YGL253W, strain hxk2, hits give low values 0.993 | locus YGR135W, strain pre9, hits give low values 0.963 | locus YGR252W, strain gcn5, hits give low values 0.94 | locus YHR013C, strain ard1, hits give low values 0.968 | locus YHR027C, strain rpn1, hits give low values 0.981 | locus YHR030C, strain SLT2, hits give low values 1.01 and 0.952 | locus YHR079C, strain IRE1 (second series), hits give low values 0.987 | locus YHR079C, strain IRE1, hits give low values 0.96 | locus YHR094C, strain hxt1, hits give low values 0.975 | locus YHR129C, strain ARP1, hits give low values 1.01 | locus YHR142W, strain chs7, hits give low values 0.912 | locus YHR200W, strain rpn10, hits give low values 0.99 | locus YIL066C, strain RNR3, hits give low values 1 | locus YIL073C, strain SPO22, hits give low values 0.987 | locus YIL125W, strain kgd1, hits give low values 0.945 | locus YIR030C, strain dcg1, hits give low values 0.986 | locus YJL092W, strain hpr5, hits give low values 0.92 | locus YJL095W, strain BCK1 (second series), hits give low values 0.996 | locus YJL095W, strain BCK1, hits give low values 1 and 0.969 | locus YJL115W, strain asf1, hits give low values 0.969 | locus YJL129C, strain trk1, hits give low values 0.909 | locus YJL134W, strain LCB3, hits give low values 0.997 | locus YJL154C, strain vps35, hits give low values 0.989 | locus YJL164C, strain tpk1, hits give low values 0.976 | locus YJL166W, strain qcr8, hits give low values 0.977 | locus YJL168C, strain set2, hits give low values 0.979 | locus YJL187C, strain SWE1 (second series), hits give low values 1 | locus YJL187C, strain SWE1, hits give low values 0.991 | locus YJR043C, strain POL32, hits give low values 1.02 | locus YJR066W, strain TOR1, hits give low values 0.911
